Results filed as inconclusive are left out. Active and inactive are the calls of the source. Calls come from the whole dose curve; as a rule, active = well fitted curve in the direction sought with a large enough effect; inconclusive = small, poorly fitted or top-dose-only effect, or another doubt; inactive = no such curve, though single readings can be large; an effect the other way counts as inactive or inconclusive.

Assay [1] is described as follows: Quantitative High-Throughput drug screen in 47 multiple myeloma cell lines against the NCATS MIPE library collection: Karpas620_DSMZ cell viability assay (AID 1918959). Note: nearly all actives have a fitted effect of over 30% in size. The procedure, abridged: (§1)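 qHTS of the MIPE 4.0 collection: 500 myeloma cells/well, 48 h drug exposure at 37C in 5% CO2, then CellTiter-Glo for 5 min at room temperature before luminescence reading.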

The nature of assay [2]: Quantitative High-Throughput drug screen in 47 multiple myeloma cell lines against the NCATS MIPE library collection: KMM1_JCRB cell viability assay (AID 1918960). Note: nearly all actives have a fitted effect of over 30% in size. The procedure, abridged: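 Viability screen: myeloma cells (500/well) incubated 48 h at 37 °C, humidified 5% CO2, with pinned library compounds; CellTiter-Glo added, luminescence read; DMSO wells set 100%, medium-only wells 0%.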

The nature of assay [3]: Quantitative High-Throughput drug screen in 47 multiple myeloma cell lines against the NCATS MIPE library collection: Karpas417_ECACC cell viability assay (AID 1918961). The following applies: Karpas417 myeloma viability, CellTiter-Glo ATP luminescence, 48 h; viability (% of DMSO): at 45.8 µM (top of the series). Put shortly: (§2)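 Luminescent ATP measurement with CellTiter-Glo gives viability, scaled between DMSO-only wells (100%) and media-only wells (0%). Cells, 500 per well, faced library compounds for 48 hours at 37C.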
For orientation: Cellular ATP, detected with luciferase, serves as a proxy for viable cell number.

Assay [4] can be described thus: Quantitative High-Throughput drug screen in 47 multiple myeloma cell lines against the NCATS MIPE library collection: JIM3_ECACC cell viability assay (AID 1918963; note: nearly all actives have a fitted effect of over 35% in size). The procedure, abridged:
as §1

Assay [5] is described as follows: Quantitative High-Throughput drug screen in 47 multiple myeloma cell lines against the NCATS MIPE library collection: JIM1_ECACC cell viability assay (AID 1918964). The procedure, abridged:
(§3)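 Inhibition of cell viability is measured here. Each line was plated at 500 cells per well, treated with MIPE 4.0 drugs, kept 48 hours at 37C, then assayed for ATP content by CellTiter-Glo luminescence.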

Assay [6] is described as follows: Quantitative High-Throughput drug screen in 47 multiple myeloma cell lines against the NCATS MIPE library collection: INA6_PLB cell viability assay (AID 1918965; note: nearly all actives have a fitted effect of over 55% in size). Put shortly:
as §2

A short description of assay [7]: Quantitative High-Throughput drug screen in 47 multiple myeloma cell lines against the NCATS MIPE library collection: JJN3_DSMZ cell viability assay (AID 1918966; note: nearly all actives have a fitted effect of over 50% in size). Put shortly: as §3
Assay [8] can be described thus: Quantitative High-Throughput drug screen in 47 multiple myeloma cell lines against the NCATS MIPE library collection: KMS27_JCRB cell viability assay (AID 1918970). Note: nearly all actives have a fitted effect of over 30% in size. The settings on record: KMS27 myeloma cells, CellTiter-Glo ATP viability, 48 h; viability (% of DMSO): at 45.8 µM (top of the series). The procedure, abridged:
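Each line is seeded at 500 cells per well and treated with library compounds for 48 hours under 37 °C, 5% CO2. CellTiter-Glo is then added for 5 min at room temperature before median relative luminescence is recorded.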

Assay [9] in a line: Quantitative High-Throughput drug screen in 47 multiple myeloma cell lines against the NCATS MIPE library collection: KMS12BM_JCRB cell viability assay (AID 1918971). Note: nearly all actives have a fitted effect of over 35% in size. Put shortly:
(§4)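 Viability readout: CellTiter-Glo luminescence following 5 min room-temperature incubation with reagent. Prior exposure: 48 h, 37C, humidified 5% CO2, 500 cells per well.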

Assay [10] in a line: Quantitative High-Throughput drug screen in 47 multiple myeloma cell lines against the NCATS MIPE library collection: KMS12PE_JCRB cell viability assay (AID 1918972). Note: nearly all actives have a fitted effect of over 30% in size. The procedure, abridged: as §2
The nature of assay [11]: Quantitative High-Throughput drug screen in 47 multiple myeloma cell lines against the NCATS MIPE library collection: KMS20_JCRB cell viability assay (AID 1918973). Note: nearly all actives have a fitted effect of over 45% in size. Put shortly: as §3
The nature of assay [12]: Quantitative High-Throughput drug screen in 47 multiple myeloma cell lines against the NCATS MIPE library collection: KMS21BM_JCRB cell viability assay (AID 1918974). The settings on record: ATP luminescence, 48 h; viability: at 45.8 µM (top of the series). Put shortly:
as §3

Assay [13] can be described thus: Quantitative High-Throughput drug screen in 47 multiple myeloma cell lines against the NCATS MIPE library collection: KMS26_JCRB cell viability assay (AID 1918975). Note: nearly all actives have a fitted effect of over 45% in size. The procedure, abridged: as §4
Assay [14] in a line: Quantitative High-Throughput drug screen in 47 multiple myeloma cell lines against the NCATS MIPE library collection: MMM1_PLB cell viability assay (AID 1918976). Note: nearly all actives have a fitted effect of over 35% in size. Put shortly: (§5)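 qHTS format: cells plated (500/well), pin-dosed with MIPE 4.0 compounds, kept 48 h at 37 °C. Readout was CellTiter-Glo luminescence, median RLU.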
A short description of assay [15]: Quantitative High-Throughput drug screen in 47 multiple myeloma cell lines against the NCATS MIPE library collection: MOLP8_DSMZ cell viability assay (AID 1918977). Note: nearly all actives have a fitted effect of over 45% in size. Put shortly: as §5
A short description of assay [16]: Quantitative High-Throughput drug screen in 47 multiple myeloma cell lines against the NCATS MIPE library collection: NCIH929_DSMZ cell viability assay (AID 1918978). Note: nearly all actives have a fitted effect of over 35% in size. Put shortly:
as §5

A short description of assay [17]: Quantitative High-Throughput drug screen in 47 multiple myeloma cell lines against the NCATS MIPE library collection: KHM11_PLB cell viability assay (AID 1918962). Note: nearly all actives have a fitted effect of over 35% in size. The procedure, abridged: as §1
A short description of assay [18]: Quantitative High-Throughput drug screen in 47 multiple myeloma cell lines against the NCATS MIPE library collection: H1112_PLB cell viability assay (AID 1918967; note: nearly all actives have a fitted effect of over 30% in size). The procedure, abridged: as §3
Assay [19] in a line: Quantitative High-Throughput drug screen in 47 multiple myeloma cell lines against the NCATS MIPE library collection: Karpas25_ECACC cell viability assay (AID 1918968; note: nearly all actives have a fitted effect of over 35% in size). The procedure, abridged: as §3
The nature of assay [20]: Quantitative High-Throughput drug screen in 47 multiple myeloma cell lines against the NCATS MIPE library collection: OCIMY1_PLB cell viability assay (AID 1918979). Note: nearly all actives have a fitted effect of over 35% in size. The procedure, abridged: as §5
Potency is the fitted concentration of half-maximal effect.

Turning to `CN1CCCN(C(=O)c2cccc(-c3ccc(C=C4C(=O)Nc5ccc(Cl)cc54)o3)c2)CC1`, the Potency is 9.35 µM (active) in assay [1]; 18.7 µM (active) in assay [2]; 3.72 µM (active) in assay [3]; 26.4 µM (active) in assay [4]; 6.62 µM (active) in [5]; 7.43 µM (active) in assay [6]. Further, the Potency is 18.7 µM (active) in [7]; 3.32 µM (active) in assay [8]; 23.5 µM (active) in assay [9]; 7.43 µM (active) in assay [10]; 4.69 µM (active) in assay [11]; 7.43 µM (active) in assay [12]. Moreover, the Potency in [13] was 18.7 µM (active); in [14] it was 8.33 µM (active); in [15] it was 4.18 µM (active); in assay [16], 20.9 µM (active).
As for `COc1cc(CCc2cc(NC(=O)c3ccc(N4C[C@@H](C)N[C@@H](C)C4)cc3)n[nH]2)cc(OC)c1`, the Potency was 20.9 µM (active) in [1]; 18.7 µM (active) in [2]; 2.35 µM (active) in assay [3]; 9.35 µM (active) in assay [17]; 14.8 µM (active) in [4]; 2.35 µM (active) in assay [5]. Also, the Potency in assay [6] was 9.35 µM (active); in assay [18] it was 11.8 µM (active); in assay [19] it was 16.6 µM (active); in assay [8], 18.7 µM (active); in [9], 11.8 µM (active); in [10], 16.6 µM (active). Further, the Potency is 4.69 µM (active) in [11]; 20.9 µM (active) in assay [13]; 16.6 µM (active) in assay [14]; 18.7 µM (active) in assay [15]; 10.5 µM (active) in [16].
For the compound `CCNC(=O)c1cc2c(-c3cc(OCCN4CCCC4)c(Cl)cc3Cl)nc(N)nc2s1`, the Potency was 1.05 µM (active) in [1]; 0.59 µM (active) in assay [2]; 0.59 µM (active) in [3]; 0.59 µM (active) in assay [17]; 0.935 µM (active) in assay [4]; 0.469 µM (active) in [5]. Further, the Potency in assay [6] was 0.59 µM (active); in assay [18], 6.62 µM (active); in assay [19], 0.833 µM (active); in assay [8], 1.18 µM (active); in [9], 1.48 µM (active); in [10], 0.418 µM (active). Also, the Potency in assay [11] is 1.66 µM (active); in assay [13], 2.35 µM (active); in assay [14], 2.96 µM (active); in assay [15], 0.743 µM (active); in assay [16], 0.935 µM (active); in assay [20], 3.32 µM (active).
Consider `COc1cc2c(cc1OC)[C@@H]1C(=O)c3ccc4c(c3O[C@@H]1CO2)C=CC(C)(C)O4`, for which the Potency in assay [1] was 0.0332 µM (active); in [2], 0.526 µM (active); in assay [3], 0.209 µM (active); in [17], 4.18 µM (active); in assay [4], 8.33 µM (active); in [5] it was 1.18 µM (active). Besides, the Potency in assay [6] was 0.001 µM (active); in [7] it was 9.35 µM (active); in assay [9], 0.418 µM (active); in assay [10], 0.372 µM (active); in [11], 6.62 µM (active); in assay [12] it was 0.0662 µM (active). Moreover, the Potency in assay [13] was 9.35 µM (active); in assay [14] it was 0.0187 µM (active); in assay [15], 11.8 µM (active).
Consider `CCCCCCCCCCCCCCCC(=O)OC[C@@H](NC(=O)C(Cl)Cl)[C@H](O)c1ccc([N+](=O)[O-])cc1`, for which the Potency entry in assay [1], in [2], in [3], in [4], in assay [5] and in assay [18] was “inactive” each time. The Potency result in assay [8], in [9], in assay [10], in assay [11], in assay [12] and in [13] was “inactive” throughout. Moreover, the Potency entry in [15] was “inactive”.
For `c1cc(N[C@@H]2CCNC2)nc(-c2cnc3ccc(-c4cn[nH]c4)cn23)c1`, the Potency in assay [1] was 10.5 µM (active); in assay [2], 8.33 µM (active); in assay [3] it was 4.69 µM (active); in [17], 3.32 µM (active); in assay [5], 4.18 µM (active); in assay [6], 0.935 µM (active). The Potency in assay [7] is 5.9 µM (active); in assay [18], 11.8 µM (active); in assay [19], 5.9 µM (active); in [8] it was 2.64 µM (active); in assay [9] it was 16.6 µM (active); in assay [10], 16.6 µM (active). In addition, the Potency in assay [11] is 11.8 µM (active); in assay [13], 14.8 µM (active); in assay [15] it was 2.96 µM (active); in [16] it was 13.2 µM (active).
As for `c1cc(CN2CCCNCCNCCCNCC2)ccc1CN1CCCNCCNCCCNCC1`, the Potency result in [1], in assay [2], in assay [4], in assay [6], in assay [18] and in assay [8] was “inactive” in each case. In addition, the Potency entry in [9] and in assay [13] was “inactive” each time. Moreover, in assay [3], the viability (% of DMSO) was 134% (active).
On to `CC(C=CC(=O)NO)=C[C@@H](C)C(=O)c1ccc(N(C)C)cc1`, for which the Potency in assay [1] was 0.418 µM (active); in assay [2], 0.209 µM (active); in assay [3] it was 0.105 µM (active); in [17], 0.372 µM (active); in assay [4], 0.743 µM (active); in [5], 0.296 µM (active). The Potency was 0.0833 µM (active) in [6]; 0.187 µM (active) in assay [7]; 0.372 µM (active) in [18]; 0.264 µM (active) in [19]; 0.264 µM (active) in assay [8]; 0.264 µM (active) in [9]. The Potency is 0.235 µM (active) in assay [10]; 0.148 µM (active) in assay [11]; 0.166 µM (active) in assay [12]; 0.264 µM (active) in assay [13]; 0.187 µM (active) in [14]; 0.0935 µM (active) in assay [15]. The Potency is 0.296 µM (active) in assay [16] and 0.372 µM (active) in assay [20].
Turning to `O=C1NC(O)CCN1[C@@H]1O[C@H](CO)[C@H](O)[C@H]1O` (some centres not stated), the Potency result in [1], in assay [2], in assay [3], in assay [17], in [4] and in assay [18] was “inactive” throughout. Further, the Potency result in [19], in assay [8], in assay [10], in assay [13], in [15] and in assay [16] was “inactive” in each case. Further, the Potency result in assay [20] was “inactive”.

Values taken from PubChem BioAssay (NCATS).
